Screens as filed in PubChem.
The full list was thinned out, with hits kept by preference.
S aureus helic – inhibitors of S. aureus replicative helicase, primary screen, biochemical, fluorescence unwinding readout; AID 485395, 2010; inhibition, % (no concentration beside the values); purified S. aureus helicase, fluorescence unwinding assay; hit rate 0.05% among 120,000; in the data active = inhibition above about 25%, passing the limit was not always enough;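 also: 0% = mean of negative control wells and 100% = mean of positive control wells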
Sa growth inh – S. aureus growth inhibition at 42 and 30 °C, primary screen, LtaS inhibitor project, RN4220, two temperatures | hit rate 0.53% among 170,000 | AID 720641, 2013 | OD600, 20 h, 42 °C; active compounds read low | relative growth, % (test concentration not listed);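 active = relative growth at most 50% at the other temperature and 20+ points below 30 °C, or under 10% at both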
The depositor's hits bear a star; . = not tested or not shown.

SMILES	S aureus helic	Sa growth inh
c1ccc(-c2ccc3c(c2)c2c4n3CCNC4CCC2)cc1 (stereo unspecified)	14	0.3*
O=C(CC1SC(=NC2CC2)NC1=O)Nc1cc(C(F)(F)F)ccc1Cl (stereo unspecified)	-3	78
S=c1[nH]nc(-c2ccc3c(c2)OCO3)o1	8	36*
CN(Cc1ccccc1)S(=O)(=O)c1ccc2c(c1)n(C)c(=O)c(=O)n2C	-3	87
O=C(CN1CCN(c2ccccc2Cl)CC1)N1CCc2ccccc21	-2	94
CCN1CCN(C(c2ccccc2)c2sc3ncnn3c2O)CC1 (stereo unspecified)	15	.
Cc1c(C(=O)N2CCCC2)oc2ccc3c(c12)C(O)CC(C)(C)O3 (stereo unspecified)	21	111
O=S(=O)(c1cccc2ccccc12)N1CCCCC1	9	107
CC1=Nc2ccccc2Sc2c1c(=O)n(-c1ccccc1)c1ccccc21	13	1.8*
Cc1ccc2c(Cl)cc(Cl)c(OCC(=O)Nc3c(F)cccc3F)c2n1	-19	-0.2*
Cc1cc(NS(=O)(=O)c2ccc(NS(=O)(=O)CC34CCC(CC3=O)C4(C)C)cc2)no1 (stereo unspecified)	-5	49*
COC(=O)C1CN(C(=O)c2ccccc2Cl)c2ccccc2O1 (stereo unspecified)	1	85
Cc1nnc(C(=O)c2ccccc2)o1	10	93
CC(C)Cn1cnc2c(c(-c3ccccc3)c(-c3ccccc3)n2Cc2ccco2)c1=N	0	48*
O=C(NCCc1ccccc1)c1ccc(CS(=O)Cc2cccc(Cl)c2)o1 (stereo unspecified)	2	86
CN(C)c1ccc(CN2C(=O)CCC2(C)C(=O)N2CCCC2)cc1 (stereo unspecified)	19	106
CCCC1CCC(c2ccc(C(N)=O)cc2)CC1 (stereo unspecified)	-12	74
CCCn1c(NC(=O)Nc2ccccc2)c2ccccc2nc1=O	-10	103
N#CCOC(=O)c1ccccc1C(=O)c1cccs1	-8	86
CN(C(=O)CSc1ncc(-c2ccccc2)n1C)C1(C#N)CCCCC1	-8	104
CC[C@H]1OC(=O)[C@H](C)[C@@H](O[C@H]2C[C@@](C)(OC)[C@@H](O)[C@H](C)O2)[C@H](C)[C@@H](O[C@@H]2O[C@H](C)C[C@H](N(C)C)[C@H]2O)[C@](C)(OC)C[C@@H](C)C(=O)[C@H](C)[C@@H](O)[C@]1(C)O	.	-0.8*
O=C(NCc1ccco1)C(c1ccco1)N(C(=O)Cn1nnc2ccccc21)c1ccccc1 (stereo unspecified)	15	114
N#C/C(=C\c1ccc(C(F)(F)F)cc1)c1cccs1	.	99
COC(=O)[C@@H]1CC(=O)O[C@H](C)C/C=C/C=C/[C@H](O)[C@H](C)C[C@H](CC=O)[C@H](OC2O[C@H](C)[C@@H](OC3C[C@@](C)(O)[C@@H](OC(=O)CC(C)C)[C@H](C)O3)[C@H](N(C)C)[C@H]2O)[C@H]1OC (stereo partly specified)	.	-0.6*
O=C1CCC/C1=C/c1ccccc1	11	96
SMILES	S aureus helic	Sa growth inh
NC(=O)N/N=C/c1ccc(-c2ccc(SC(F)F)cc2)o1	-4	101
O=C1c2ccccc2C(=O)c2sccc21	-18	1.6*
CCOc1cccc(C(=O)Oc2cccc3ccc(C)nc23)c1	6	80
CN(C)c1ccc(/C=N/n2cnnc2)cc1	-23	89
CCN(C(=O)CSc1nc(C)cc(C)c1C(N)=O)C1CCS(=O)(=O)C1 (stereo unspecified)	6	-1.2*
CCOc1ccc2nc(NC(=O)c3ccccc3Cl)sc2c1	-22	94
Fc1ccc(C=Nc2cc(Cl)cc(Cl)c2)cc1F	30	69
O=C(Cc1ccc(Cl)cc1)Nc1ccc2[nH]c(=O)[nH]c2c1	8	104
CCc1c(C)sc2c1CCN(Cc1ccccc1)C2c1ccccc1 (stereo unspecified)	.	-1.1*
COc1cccc(NC(=O)Cn2ccc3c(OC)cccc3c2=O)c1	-2	98
O=C1C(Sc2ccccc2)=C/C(=N/S(=O)(=O)c2cccs2)c2ccccc21	16	0.0*
CCN(CC)C(=O)Nc1c(C)cc(C)cc1C	17	102
N#C/C(=N\Nc1cccc(Cl)c1)C(=O)c1ccco1	-9	1.8*
CC(C)CS(=O)(=O)c1oc(-c2ccc(F)cc2)nc1S(=O)(=O)c1ccccc1	.	1.0*
NN1C(=O)c2ccccc2C1=O	7	90
O=c1cc(-c2ccccc2)cc(-c2ccccc2)n1O	.	79
COc1ccc(C(c2c(C)[nH]c3ccccc23)N2CCOCC2)cc1 (stereo unspecified)	15	1.3*
Nc1nnc2c(Nc3ccccc3)nc3nonc3n12	-1	98
N#CC(C#N)=C(Nc1ccc(Br)cc1)SCc1ccc(F)cc1	-13	31
COC(=O)c1ccc(/C=N/n2c(-c3ccco3)csc2=NC2CCCCC2)cc1	-58	86
O=c1cc(CN2CCN(c3ccccc3)CC2)occ1OC/C=C/c1ccccc1	6	95
Cc1ccc(CNc2ccc3c(c2)ncn3C2CCCCC2)cc1	-7	-0.5*
c1ccc(-c2nc3c4ccccc4nc(NCCN4CCN(c5ccccc5)CC4)n3n2)cc1	-9	95
N#CCN(CC#N)C(=O)c1cccs1	.	111
CC(C)(C)c1ccc(-c2nnc(-c3ccccc3NC(=O)/C=C\C(=O)O)o2)cc1	.	73
SMILES	S aureus helic	Sa growth inh
CN1CCN(c2c(F)cc3c(=O)c(C(=O)O)cn(CCF)c3c2F)CC1	.	23
Cc1cccc(OC(=O)c2cc(-c3ccc(C)c(C)c3)on2)c1	.	0.8*
Cc1nc(CSc2nncs2)cs1	3	104
O=C(Nc1ccc(Cl)c(Cl)c1)Oc1ccc(NC(=O)c2ccco2)cc1	-2	3.7*
CC(NC(=O)C1CCCN(C(=O)c2cc3sccc3n2C)C1)c1ccccc1 (stereo unspecified)	19	85
Nc1c(C(=O)Nc2ccc3c(c2)OCCO3)nnn1Cc1ccc(Br)cc1F	-12	76
O=C(Nc1nc(-c2ccc3c(c2)CCCC3)cs1)c1cccnc1	-9	145
CC(C)CCn1c2ccccc2c2ccccc21	28	88
CCOC(=O)c1oc2ccccc2c1CN1C(=O)c2ccccc2C1=O	-20	92
CCOc1ccc(CC(=O)NN2CCOCC2)cc1OCC	9	110
O=C(CCc1nc2ncccc2c(=O)n1Cc1ccccc1Cl)N1CCN(c2ccccc2)CC1	-2	100
O=S(=O)(CCCCl)c1nc2ccccc2s1	37	122
CSc1nc2ccccc2n1CCO	11	121
CCc1nnc(NS(=O)(=O)c2ccc(N)cc2)s1	3	9.7*
Cc1ccc(NC(=O)C2CCCN2S(=O)(=O)c2ccc3nc(-c4ccccc4)[nH]c3c2)cc1 (stereo unspecified)	-10	131
Cc1ccc(C(=O)Nc2ccccc2C#N)cc1	-13	105
CCOC(=O)c1c(-c2ccccc2)csc1N	-12	103
CS(=O)(=O)c1ccc([C@@H](O)[C@@H](CO)NC(=O)C(Cl)Cl)cc1	.	14
O=C(O)c1ccc(O)c(SCN2CCCCC2)c1	-3	4.1*
COc1ccc(CCN=C(N)Nc2nc(C)cc(C)n2)cc1OC	0	72
O=C(/C=C(\O)c1ccc(Cl)cc1)C(F)(F)F	-2	-0.1*
O=S(=O)(Cc1nn[nH]n1)c1ccccc1	4	105
c1ccc(-c2cnc3nonc3n2)cc1	14	0.8*
COc1ccc(NC(=O)Cc2c[nH]c3ccccc23)cc1	11	102
O=C1OC(c2ccccc2)=C/C1=C/c1ccc(Cl)cc1	15	100
O=C(c1ccccc1)N1CCC(c2nc3c(nnn3Cc3ccccc3)c(=O)[nH]2)CC1	-1	2.9*
